Source: PubChem (National Center for Advancing Translational Sciences (NCATS))
Shown is part of a subset that was picked to be rich in hits.
KDM5B inhibitor – Primary screen for KDM5B Histone Demethylases FDH-coupled qHTS. AID 1347165, 2019. Potency, µM (doses to about 57.7 µM), usual class: inhibitors. KDM5B demethylase, FDH-coupled NADH fluorescence (FDH is formaldehyde dehydrogenase). 220,000 tested, 2.6% active; active means well fitted inhibition curve with a large enough effect; further: nearly all actives have a fitted effect of over 70% in size
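KDM5BΔAP (200 nM final) in 50 mM HEPES pH 7.5, 0.01% Tween-20 was preincubated 10 min at RT with compound over a concentration range. Substrate mix (H3K4me3 12.5 µM, α-KG 25 µM, Fe²⁺, ascorbate, NAD⁺, FDH) was added, and NADH fluorescence change over 30 min gave dose-response curves.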
Large screens that a line does not name were inactive.

O=C1NCCCC[C@@H]1Nc1ccc(-c2nc(COc3ccccc3)no2)cn1	KDM5B inhibitor 28µM
Cc1cnc(C(=O)Oc2ccc3oc4ccccc4c3c2)cn1	none
COC(=O)c1sc(=S)n(-c2ccccc2C)c1N	none
CCOc1ccc(-c2cc3c(=O)n(CC(=O)NCc4ccco4)ccn3n2)cc1	none
O=C(NCCC1CCN(C(=O)Nc2cccc(F)c2)CC1)c1ccccc1	none
CCn1c(NC(=O)CCc2nc(-c3ccsc3)no2)nc2ccccc21	none
O=C(NC1CCCCC1)O[C@@H]1CO[C@H]2[C@@H]1OC[C@@H]2n1nnnc1-c1ccccc1	none
CC(C)(C)C1CCC2(CC1)NC(=O)N(CC(=O)N1CCCCC1)C2=O (centres undefined)	none
CNC(=O)[C@@H](Cc1ccccc1)N1CCC[C@H]1C(=O)NCCOC	none
COCC1CN(C(C)=O)CC12CCN(C(=O)COc1ccccc1)CC2 (centres undefined)	none
Cc1noc(-c2cccs2)c1C(=O)NCCC(c1ccccc1)c1ccccc1	KDM5B inhibitor 35µM
O=C(NCCN1CCOCC1)c1ccc(-c2ccc(N3CCCCC3)nc2)cc1	KDM5B inhibitor 28.2µM
COCCCn1c(C)cc(C(=O)NCC(=O)N2CCCCCNC(=O)CC2c2ccccc2)c1C (centres undefined)	none
COc1ccc(CC(=O)Nc2ccc3n(c2=O)C[C@H]2C[C@@H]3CN(C(=O)Nc3ccc(OC)cc3)C2)cc1	none
CCc1cc2c(cc1C1(C)OCC(C)O1)C(C)(C)CCC2(C)C (centres undefined)	none
O=C(NCc1n[nH]c(=O)c2ccccc12)c1ccc(Cl)cc1	none
COc1ccc(CNC(=O)N(C)CCOc2ccccc2C)cc1OC	none
Cc1ccc(NC(=O)c2cc3c(N4CCSCC4)nc(C)cn3n2)c(F)c1	KDM5B inhibitor 28µM
COc1cc(F)ccc1-c1ccnc2ncnn12	KDM5B inhibitor 25µM
COCC(=O)Nc1ccc(-c2noc([C@@H]3CCCN3Cc3ccc(OC(F)(F)F)cc3)n2)cn1	none
O=C(Nc1ccc(F)c(F)c1F)c1ccc(-c2ccccc2)cc1	none
Cc1cccc(CSCC(=O)N2CCCC2)c1	none
COCCOc1ccc(C(=O)/C=C/c2ccc(C#N)cc2)cc1OC	none
Fc1ccccc1CNc1cc(Cl)nc2ccnn12	none
O=C(c1cn2ccccc2n1)N1CCN(c2cccc(Cl)c2)CC1	none
CN(C(=O)Nc1cccc(Cl)c1)C(c1ccc(Cl)cc1)c1nccn1C (centres undefined)	none
COc1cccc(-c2cc(-c3cn[nH]c3)c3cncn3c2)c1	KDM5B inhibitor 39.8µM
O=C1OC2(CN1CC1CCOCC1)CN(C(=O)c1ccc(Oc3ccccc3)cc1)C2	none
CNC(=O)N1C[C@@H](CN(C)C)[C@H](NC(=O)c2ccsc2)C1	none
CN(C)C(=O)C1CN(C(=O)Cc2ccccc2Cl)CC12CCOCC2 (centres undefined)	none
Cc1cc(NC(=O)c2cccc(OC(C)C)c2)no1	none
COc1ccc(S(=O)(=O)NCCNc2ncnc3c2c(C)nn3C)cc1	none
CCCCCCOc1ccc(/C=C(/C#N)C(=O)c2ccccc2)cc1	none
COc1ccc(C(=O)NCc2nnc3c(-c4nc(C5CC5)no4)cccn23)c(C)c1	none
CC(C)(C)c1cc(CCC(N)=O)cc(C(C)(C)C)c1O	none
CO[C@H]1C(=O)N(C2CCN(C(=O)c3nn(C)c4ccccc34)CC2)[C@H]1c1ccncc1	none
CC(C)c1ccc(S(=O)(=O)c2nnn3c2nc(N2CCCCC2)c2ccccc23)cc1	KDM5B inhibitor 89µM
O=C(CSc1nnc(Nc2cccc(F)c2)s1)Nc1ccnn1C1CCCC1	none
Cc1oc(-c2ccccc2)nc1CC(=O)NC1CCCCNC1=O (centres undefined)	none
COc1ccc(C(=O)/C(=C/c2ccc(C)o2)c2nc3ccccc3o2)cc1OC	none
NC(=O)c1ccccc1NC(=O)C1(c2ccccc2)CCCC1	none
COc1ccccc1-c1cc(C(=O)NC2CC2)c2cnn(C)c2n1	none
CCN(CC)C(=O)c1cc2c(s1)CCC(C(=O)N1CCN(c3ccccc3)CC1)C2 (centres undefined)	none
O=S(=O)(CCSc1nnnn1C1CC1)c1cc(Cl)ccc1Cl	none
CC(C)n1nc(OC(C)(C)C(=O)NCCc2cccnc2)c2cc(CN3CCOCC3)ccc21	none
COc1ccc(-c2cc3c(=O)n(CCNC(=O)c4ccc(C)s4)ccn3n2)cc1	none
O=C(OCC(=O)N1CCCCCC1)c1ccccc1-c1nc2ccccc2s1	none
C[C@H](NC(=O)C[C@@H]1c2nc(NC(=O)c3ccc(F)cc3)sc2C[C@@H]2[C@](C)(CO)[C@H](O)CC[C@]21C)c1ccccc1	KDM5B inhibitor 32µM
CCCn1nc(C(=O)Nc2nc(-c3cc(OC)ccc3OC)cs2)c2ccccc2c1=O	none
COc1ccc(-c2nc(N3CCOC[C@H]3C)cc3c2CN(C(C)C)C3=O)cc1	none
CC(C)c1noc(-c2cccn3c(CNC(=O)CCc4ccccc4)nnc23)n1	KDM5B inhibitor 14µM
CCOCCCNC(=O)c1c(C)noc1-c1ccc(OC(F)(F)F)cc1	none
COc1ccc(-c2cc3c(nc2OC)nc(CC2CC2)n3C)cc1OC	none
Cc1nc2c(NC3CCN(C(=O)c4cccn4C)CC3)cccn2n1	KDM5B inhibitor 31.6µM
COc1ccc(OC)c2[nH]c(C(=O)NCC(=O)NCC(=O)O)cc12	none
Cc1cccc(NC(NC(=O)c2ccc(Br)cc2)C(Cl)(Cl)Cl)c1 (centres undefined)	none
Cc1cc(C)cc(C(=O)NCc2nnc3c(-c4nc(C(C)C)no4)cccn23)c1	KDM5B inhibitor 22µM
NC(=O)c1cc(Sc2ccc3c(c2)OCCCO3)nc2ccccc12	none
COc1cc(Cl)c(C)cc1NC(=O)Cn1ccn2nc(-c3ccccc3)c(CO)c2c1=O	KDM5B inhibitor 16µM
Cc1ccc(-c2cc3c(=O)n(CCNC(=O)c4ccc(N(C)C)cc4)ccn3n2)cc1C	KDM5B inhibitor 28.2µM
CN(C)CCCOC(=O)c1cc(C(C)(C)C)cc(C(C)(C)C)c1	none
CC(C)OCCCNC(=O)C1CC(=O)N(c2n[nH]c3cc(Br)ccc23)C1 (centres undefined)	none
COC(=O)N1CCc2nc(-c3ccc(OC)cc3)nc(-c3ccccc3)c2C1	none
O=C1NC(=NC2CCCC2)C2(CCCN(Cc3ccsc3)C2)N1c1cccnc1 (centres undefined)	none
O=C1OC2(CCN(C(=O)c3ccco3)CC2)CN1CCOc1ccccc1	none
O=C(CC1CCOC2(CCN(S(=O)(=O)c3ccccc3)CC2)C1)NC1CC1 (centres undefined)	none
CCCS(=O)(=O)N1CCc2n[nH]c(=O)n2CC1	none
CCOc1ccc(C(=O)NCCn2ccn3nc(-c4ccc(OC)cc4)cc3c2=O)cc1	KDM5B inhibitor 8.91µM
COc1cccc(-c2cc3c(=O)n(CCNC(=O)c4cc(F)cc(F)c4)ccn3n2)c1	none
COCC(=O)N1CCN2C(=O)c3cc(-c4cccc(C(F)(F)F)c4)ccc3NC(=O)[C@H]2C1	KDM5B inhibitor 28µM
O=S(=O)(c1ccc(F)cc1)N1CCCC(Cc2noc(-c3cccnc3)n2)C1 (centres undefined)	none
O=C(CCc1cc2ccccc2[nH]c1=O)N1CCCCC1	none
CCOc1ccccc1CN1C[C@@H](CO)[C@H](C(=O)N(C)C)C1	none
CCN1CCN(C(=O)C2CCCN(C(=O)c3ccccc3)CCC(=O)NCC2)CC1 (centres undefined)	none
